Experimental data published in PubChem BioAssay AID1159580 (chemical genetic matrix, 2015).
The whole screen tested about 5,500 compounds, of which about 2,000 (36%) were called active. Not shown: some 18% with an inconclusive outcome. The list shows a part of the results. Values without a mark were called inactive. Cut-off read from the data, not from the text of the source: active = normalized growth mostly below about 0.91 (no sharp cut-off); inconclusive = no clear call, values can overlap the other calls; inactive = mostly above about 0.92.

Assay: chemical genetic growth profiling, strain panel (AID 1159580);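 note: tested at 20 µM; growth read once vehicle control cultures reached saturation at 30 °C; 1 = growth at the plate median or of vehicle wells; lower values mean less growth of the strain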
Details: growth OD

## CC/C(=C(/CC)c1ccc(O)cc1)c1ccc(O)cc1
S. cerevisiae deletion strains, locus YKL009W, strain mrt4, stronger effect = lower value
  normalized growth: 0.916
S. cerevisiae deletion strains, locus YKL068W, stronger effect = lower value
  normalized growth: 1.01
S. cerevisiae deletion strains, locus YKL085W, strain MDH1 (second series), stronger effect = lower value
  normalized growth: 0.973
S. cerevisiae deletion strains, locus YKL085W, strain MDH1, stronger effect = lower value
  normalized growth: 0.973
S. cerevisiae deletion strains, locus YKL160W, strain elf1, stronger effect = lower value
  normalized growth: 0.955
S. cerevisiae deletion strains, locus YKL190W, strain CNB1, stronger effect = lower value
  normalized growth: 1
S. cerevisiae deletion strains, locus YKR001C, strain vps1, stronger effect = lower value
  normalized growth: 0.987
S. cerevisiae deletion strains, locus YKR026C, strain gcn3, stronger effect = lower value
  normalized growth: 1.02
S. cerevisiae deletion strains, locus YKR091W, strain srl3, stronger effect = lower value
  normalized growth: 1.01
S. cerevisiae deletion strains, locus YLL001W, strain dnm1, stronger effect = lower value
  normalized growth: 1
S. cerevisiae deletion strains, locus YLL026W, stronger effect = lower value
  normalized growth: 1
S. cerevisiae deletion strains, locus YLL041C, strain sdh2, stronger effect = lower value
  normalized growth: 1.02
S. cerevisiae deletion strains, locus YLR027C, strain aat2, stronger effect = lower value
  normalized growth: 1.01
S. cerevisiae deletion strains, locus YLR039C, strain RIC1, stronger effect = lower value
  normalized growth: 0.481 (active)
S. cerevisiae deletion strains, locus YLR058C, strain SHM2, stronger effect = lower value
  normalized growth: 0.943
S. cerevisiae deletion strains, locus YLR102C, strain apc9, stronger effect = lower value
  normalized growth: 1.01
S. cerevisiae deletion strains, locus YLR113W, strain HOG1, stronger effect = lower value
  normalized growth: 0.963
S. cerevisiae deletion strains, locus YLR221C, strain rsa3, stronger effect = lower value
  normalized growth: 0.956
S. cerevisiae deletion strains, locus YLR258W, strain gsy2, stronger effect = lower value
  normalized growth: 0.963
S. cerevisiae deletion strains, locus YLR262C, strain YPT6 (second series), stronger effect = lower value
  normalized growth: 0.485 (active)
S. cerevisiae deletion strains, locus YLR262C, strain YPT6, stronger effect = lower value
  normalized growth: 0.439 (active)
S. cerevisiae deletion strains, locus YLR268W, strain sec22, stronger effect = lower value
  normalized growth: 0.945
S. cerevisiae deletion strains, locus YLR320W, strain mms22, stronger effect = lower value
  normalized growth: 0.84 (active)
S. cerevisiae deletion strains, locus YLR330W, strain CHS5, stronger effect = lower value
  normalized growth: 0.981
S. cerevisiae deletion strains, locus YLR342W, strain FKS1 (second series), stronger effect = lower value
  normalized growth: 0.89
S. cerevisiae deletion strains, locus YLR342W, strain FKS1, stronger effect = lower value
  normalized growth: 1.01
S. cerevisiae deletion strains, locus YLR357W, strain rsc2, stronger effect = lower value
  normalized growth: 1.14
S. cerevisiae deletion strains, locus YLR370C, strain arc18, stronger effect = lower value
  normalized growth: 1.01
S. cerevisiae deletion strains, locus YLR371W, strain rom2, stronger effect = lower value
  normalized growth: 1.02
S. cerevisiae deletion strains, locus YLR384C, strain iki3, stronger effect = lower value
  normalized growth: 1.02
S. cerevisiae deletion strains, locus YLR418C, strain cdc73, stronger effect = lower value
  normalized growth: 0.956
S. cerevisiae deletion strains, locus YML016C, strain PPZ1, stronger effect = lower value
  normalized growth: 1.01
S. cerevisiae deletion strains, locus YML032C, strain rad52, stronger effect = lower value
  normalized growth: 0.914
S. cerevisiae deletion strains, locus YML120C, strain ndi1, stronger effect = lower value
  normalized growth: 1.01
S. cerevisiae deletion strains, locus YML124C, strain tub3, stronger effect = lower value
  normalized growth: 1.01
S. cerevisiae deletion strains, locus YMR058W, strain fet3, stronger effect = lower value
  normalized growth: 0.974
S. cerevisiae deletion strains, locus YMR078C, strain ctf18, stronger effect = lower value
  normalized growth: 1
S. cerevisiae deletion strains, locus YMR125W, strain sto1, stronger effect = lower value
  normalized growth: 1.09
S. cerevisiae deletion strains, locus YMR129W, stronger effect = lower value
  normalized growth: 1.02
S. cerevisiae deletion strains, locus YMR205C, strain PFK2, stronger effect = lower value
  normalized growth: 0.943
S. cerevisiae deletion strains, locus YMR223W, strain ubp8, stronger effect = lower value
  normalized growth: 0.942
S. cerevisiae deletion strains, locus YMR231W, strain pep5, stronger effect = lower value
  normalized growth: 1.03
S. cerevisiae deletion strains, locus YMR307W, strain GAS1, stronger effect = lower value
  normalized growth: 0.569 (active)
S. cerevisiae deletion strains, locus YNL067W, strain RPL9B, stronger effect = lower value
  normalized growth: 0.933
S. cerevisiae deletion strains, locus YNL071W, strain lat1, stronger effect = lower value
  normalized growth: 0.913 (active)
S. cerevisiae deletion strains, locus YNL153C, strain GIM3, stronger effect = lower value
  normalized growth: 0.918
S. cerevisiae deletion strains, locus YNL183C, strain NPR1, stronger effect = lower value
  normalized growth: 0.921
S. cerevisiae deletion strains, locus YNL209W, strain ssb2, stronger effect = lower value
  normalized growth: 0.981
S. cerevisiae deletion strains, locus YNL233W, strain BNI4, stronger effect = lower value
  normalized growth: 0.896
S. cerevisiae deletion strains, locus YNL248C, strain rpa49, stronger effect = lower value
  normalized growth: 1.02
S. cerevisiae deletion strains, locus YNL250W, strain rad50, stronger effect = lower value
  normalized growth: 1
S. cerevisiae deletion strains, locus YNL271C, strain bni1, stronger effect = lower value
  normalized growth: 1
S. cerevisiae deletion strains, locus YNL298W, strain CLA4, stronger effect = lower value
  normalized growth: 0.914
S. cerevisiae deletion strains, locus YNL307C, strain MCK1, stronger effect = lower value
  normalized growth: 0.995
S. cerevisiae deletion strains, locus YNL322C, strain KRE1 (second series), stronger effect = lower value
  normalized growth: 1.03
S. cerevisiae deletion strains, locus YNL322C, strain KRE1, stronger effect = lower value
  normalized growth: 0.992
S. cerevisiae deletion strains, locus YNR049C, strain mso1, stronger effect = lower value
  normalized growth: 1.01
S. cerevisiae deletion strains, locus YNR052C, strain pop2, stronger effect = lower value
  normalized growth: 0.99
S. cerevisiae deletion strains, locus YOL006C, strain TOP1, stronger effect = lower value
  normalized growth: 0.73
S. cerevisiae deletion strains, locus YOL012C, strain htz1
  normalized growth: 1.4
S. cerevisiae deletion strains, locus YOL147C, strain pex11, stronger effect = lower value
  normalized growth: 1.02
S. cerevisiae deletion strains, locus YOR001W, strain rrp6, stronger effect = lower value
  normalized growth: 0.997
S. cerevisiae deletion strains, locus YOR061W, strain CKA2, stronger effect = lower value
  normalized growth: 0.976
S. cerevisiae deletion strains, locus YOR069W, strain VPS5, stronger effect = lower value
  normalized growth: 1
S. cerevisiae deletion strains, locus YOR070C, strain gyp1, stronger effect = lower value
  normalized growth: 0.945
S. cerevisiae deletion strains, locus YOR080W, strain dia2, stronger effect = lower value
  normalized growth: 1.02
S. cerevisiae deletion strains, locus YOR083W, strain WHI5, stronger effect = lower value
  normalized growth: 0.948
S. cerevisiae deletion strains, locus YOR106W, strain vam3, stronger effect = lower value
  normalized growth: 0.951
S. cerevisiae deletion strains, locus YOR136W, strain idh2, stronger effect = lower value
  normalized growth: 1.01
S. cerevisiae deletion strains, locus YOR144C, strain elg1, stronger effect = lower value
  normalized growth: 1.01
S. cerevisiae deletion strains, locus YOR184W, strain ser1, stronger effect = lower value
  normalized growth: 0.812 (active)
S. cerevisiae deletion strains, locus YOR231W, strain MKK1, stronger effect = lower value
  normalized growth: 0.976
S. cerevisiae deletion strains, locus YOR265W, strain rbl2, stronger effect = lower value
  normalized growth: 0.999
S. cerevisiae deletion strains, locus YOR270C, strain vph1, stronger effect = lower value
  normalized growth: 0.728 (active)
S. cerevisiae deletion strains, locus YOR290C, strain snf2, stronger effect = lower value
  normalized growth: 0.961
S. cerevisiae deletion strains, locus YOR316C, strain cot1, stronger effect = lower value
  normalized growth: 1
S. cerevisiae deletion strains, locus YPL051W, strain arl3, stronger effect = lower value
  normalized growth: 0.919
S. cerevisiae deletion strains, locus YPL055C, strain LGE1, stronger effect = lower value
  normalized growth: 0.811
S. cerevisiae deletion strains, locus YPL078C, strain atp4, stronger effect = lower value
  normalized growth: 0.953
S. cerevisiae deletion strains, locus YPL106C, strain sse1, stronger effect = lower value
  normalized growth: 1.12
S. cerevisiae deletion strains, locus YPL240C, strain hsp82, stronger effect = lower value
  normalized growth: 1.01
S. cerevisiae deletion strains, locus YPL256C, strain CLN2, stronger effect = lower value
  normalized growth: 0.977
S. cerevisiae deletion strains, locus YPR119W, strain clb2, stronger effect = lower value
  normalized growth: 1
S. cerevisiae deletion strains, locus YPR141C, strain kar3, stronger effect = lower value
  normalized growth: 1.03
S. cerevisiae deletion strains, locus YPR163C, strain tif3, stronger effect = lower value
  normalized growth: 1.02
S. cerevisiae deletion strains, locus YPR167C, strain met16, stronger effect = lower value
  normalized growth: 1
S. cerevisiae deletion strains, strain wtn01, stronger effect = lower value
  normalized growth: 0.971
S. cerevisiae strains, strain wild type, stronger effect = lower value
  normalized growth: 0.948
